SENP7 inh: SENP7 protease inhibitors, primary screen, biochemical, luminescence, uHTS | inhibition, % at 5 µM | actives 1.5% (n = 330,000) | recombinant SENP7, Z-RLRGG-aminoluciferin luminescence, 40 min | Sentrin-specific protease 7 (Homo sapiens), Q9BQF6;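 active = inhibition above about 50% at the single test dose, limit read from the data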
Target sequence (Q9BQF6 706-1050 limits assumed): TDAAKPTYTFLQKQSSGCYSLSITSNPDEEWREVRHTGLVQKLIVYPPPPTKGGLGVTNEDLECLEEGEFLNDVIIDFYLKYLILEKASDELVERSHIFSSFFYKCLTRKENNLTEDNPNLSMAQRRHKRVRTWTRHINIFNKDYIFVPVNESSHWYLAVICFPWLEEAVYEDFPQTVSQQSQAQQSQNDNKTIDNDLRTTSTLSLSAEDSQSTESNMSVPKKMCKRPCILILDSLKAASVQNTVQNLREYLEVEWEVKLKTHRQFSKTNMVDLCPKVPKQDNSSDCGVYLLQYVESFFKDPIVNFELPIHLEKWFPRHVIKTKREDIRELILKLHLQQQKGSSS
SENP6 inh: SENP6 protease inhibitors, primary screen, biochemical, luminescence, uHTS. actives 1.8% (n = 330,000). Sentrin-specific protease 6 (Homo sapiens), Q9GZR1. Recombinant SENP6 catalytic domain, aminoluciferin luminescence. AID 2599, 2010. inhibition, % at 10 µM;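 active = inhibition above about 50% at the single tested dose, limit read from the data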
SENP8 block-1: human SENP8 protease inhibitors, primary screen, biochemical, fluorescence, Nedd8 protein substrate, uHTS; AID 602440, 2012; actives 0.64% (n = 360,000); recombinant SENP8; inhibition, % at 20 µM; in the data active = inhibition mostly above about 40%, no sharp cut-off; inactive = mostly below about 27%
Platelet DG rel: inhibitors of platelet dense granule secretion, primary screen, cell-based, MLPCN, human platelets; AID 1663, 2009; actives 0.22% (n = 300,000); inhibition, %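 (compounds screened at 7.5 µM in platelet-rich plasma)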; human platelet-rich plasma, SFLLRN dense granule ATP release, luminescence;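 active = mean replicate score, as percent of positive control, at or above 50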
SENP8 block-2: SENP8 protease inhibitors, primary screen, biochemical, luminescence; Sentrin-specific protease 8 (Homo sapiens), Q96LD8; purified SENP8, Z-RLRGG-aminoluciferin cleavage; inhibition, % at 10 µM; actives 1.2% (n = 330,000); in the data active = inhibition above about 50%
SENP8 conf: SENP8 protease inhibitors, retest, confirmation, biochemical, luminescence, single concentration; shares compounds with SENP7 inh; actives 40% (n = 6,200); inhibition, % at 12.5 µM; Recombinant SENP8, Z-RLRGG-aminoluciferin luminescence, 60 min; AID 488912, 2010;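 active = mean inhibition across replicates above about 50%, limit read from the data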
SENP6 confirm: SENP6 protease inhibitors, confirmation, biochemical, luminescence, single concentration | shares compounds with SENP7 inh | recombinant SENP6, Z-RLRGG-aminoluciferin luminescence | inhibition, % at 12.5 µM | actives 58% (n = 6,200) | AID 488915, 2010
SENP7 confirm: SENP7 protease inhibitors, retest, confirmation, biochemical, luminescence, single concentration; recombinant SENP7, Z-RLRGG-aminoluciferin luminescence, 40 min; actives 69% (n = 6,200); shares compounds with SENP7 inh; inhibition, % at 12.5 µM
Casp3 select: caspase-3 protease inhibitors, confirmation, selectivity assay for SENP inhibitor project, biochemical, single concentration | shares compounds with SENP7 inh | purified caspase-3, Z-DEVD-aminoluciferin luminescence, 60 min | inhibition, % at 12.5 µM | actives 60% (n = 6,200) | AID 488918, 2010;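 active = mean inhibition above about 50%, limit read from the data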
Target sequence (P42574 28-227 limits assumed): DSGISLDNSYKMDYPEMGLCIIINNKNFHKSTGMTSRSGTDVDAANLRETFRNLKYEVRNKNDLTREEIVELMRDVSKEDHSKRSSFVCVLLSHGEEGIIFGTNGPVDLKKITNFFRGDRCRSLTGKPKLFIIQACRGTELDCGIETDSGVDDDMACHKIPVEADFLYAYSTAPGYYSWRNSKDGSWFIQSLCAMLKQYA
SENP luc ctr: luminescence interference (SENP counter-screen). inhibition, % at 12.5 µM. shares compounds with SENP7 inh. actives 39% (n = 6,200). Pre-incubated SENP8/Z-RLRGG-aminoluciferin, luciferase luminescence interference;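 active = mean inhibition above about 50% when retested at one dose, limit read from the data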
Each line names hits and unclear results; the compound was inactive in the other large screens (follow-up assays come after a bar, where shown). An excerpt weighted towards active compounds, which were near 2.4% of everything screened.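 The calls were made as follows, unless noted: active = mean inhibition above about 50% in the one-dose retest (limit read from the data); inactive = the rest.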

CC(C)(C)OC(=O)C(C1NC(C(=O)O)C(C)(C)S1)N1C(=O)c2ccccc2C1=O (centres undefined)	none (no result: SENP7 inh, SENP6 inh, Platelet DG rel, SENP8 block-2)
Clc1cccc(CSc2ccc(-c3ccco3)nn2)c1	none
O=C(c1cc(-c2ccc3c(c2)OCO3)on1)N1CCN(c2ccccc2)CC1	none
CC(=O)NCc1ccc(-c2csc(-c3cccs3)n2)cc1	SENP6 inh 62 | SENP8 conf inactive | SENP6 confirm inactive | SENP7 confirm 73 | Casp3 select inactive | SENP luc ctr 57
COc1cccc(C(=O)NC(=S)Nc2ccc(N(C)C)cc2)c1	SENP6 inh 57 | SENP8 conf inactive | SENP6 confirm 57 | SENP7 confirm 78 | Casp3 select inactive | SENP luc ctr inactive
Nc1nc(Nc2ccccc2F)sc1C(=O)c1ccccc1	SENP6 inh 71.6, SENP8 block-2 59.4 | SENP8 conf 74.5 | SENP6 confirm 69.4 | SENP7 confirm 86.2 | Casp3 select inactive | SENP luc ctr 75.6
CC1(C(=O)Nc2cccc3ccccc23)CC1(Br)Br (centres undefined)	SENP6 inh 59.7 | SENP8 conf inactive | SENP6 confirm inactive | SENP7 confirm inactive | Casp3 select inactive | SENP luc ctr inactive
Cc1ccccc1NC(=O)OCc1ccccc1	none
Cc1cc(C)n(-c2ccc(C(=O)N3CCN(c4ccccn4)CC3)cc2)n1	none (no result: Platelet DG rel)
Cc1noc(NS(=O)(=O)c2ccc(NC(=O)c3cnc4scc(C)n4c3=O)cc2)c1C	SENP6 inh 67 | SENP8 conf inactive | SENP6 confirm inactive | SENP7 confirm 69 | Casp3 select 82 | SENP luc ctr inactive
COc1ccccc1/C=C/c1nc(C#N)c(N(C)C)o1	SENP6 inh 57.2 | SENP8 conf inactive | SENP6 confirm 57.3 | SENP7 confirm inactive | Casp3 select 53.4 | SENP luc ctr inactive
Cc1ccc(C(=O)Nc2cccc3cccnc23)cc1C	SENP7 inh 63, SENP6 inh 69, SENP8 block-2 51 | SENP8 conf inactive | SENP6 confirm 63 | SENP7 confirm 86 | Casp3 select inactive | SENP luc ctr inactive
O=C(/C=C/Nc1ccccc1C(F)(F)F)c1ccco1	SENP7 inh 68.6, SENP6 inh 76.9, SENP8 block-2 54.1 | SENP8 conf inactive | SENP6 confirm 59.5 | SENP7 confirm 86.6 | Casp3 select 51.1 | SENP luc ctr inactive
O=P(CCCO)(Cc1ccccc1)Cc1ccccc1	none
O=C(Nc1ccc2c(c1)OCO2)c1ccccc1	SENP7 inh 54.7, SENP6 inh 61.6 | SENP8 conf inactive | SENP6 confirm inactive | SENP7 confirm 81.0 | Casp3 select 81.2 | SENP luc ctr 61.2
O=C1c2cccc(O)c2C(=O)c2c(O)cccc21	none (no result: SENP8 block-1)
CC(C)C(=O)Nc1cccc(S(=O)(=O)NC2=NCCC2)c1	none (no result: SENP7 inh, SENP6 inh, Platelet DG rel, SENP8 block-2)
Cc1ccc(C(=O)O/N=C(\N)Cc2cccs2)c(Cl)c1	SENP7 inh 84.7, SENP6 inh 86.8, SENP8 block-2 70.1 | SENP8 conf 84.2 | SENP6 confirm 83.1 | SENP7 confirm 94.8 | Casp3 select 86.4 | SENP luc ctr 83.9
Clc1nc(-c2ccccn2)nc2scc(-c3ccccc3)c12	SENP6 inh 87, SENP8 block-2 68 | SENP8 conf inactive | SENP6 confirm 52 | SENP7 confirm inactive | Casp3 select inactive | SENP luc ctr inactive
N/C(=N\OS(=O)(=O)c1ccc(Cl)cc1)c1ccccn1	none (no result: SENP7 inh, SENP6 inh, Platelet DG rel, SENP8 block-2)
CS(=O)(=O)Nc1ccc(C(=O)Nc2ccccc2Cl)cc1	none
Cc1cccc(/C(N)=N/OC(=O)c2cccc3ccccc23)c1	SENP7 inh 87, SENP6 inh 87, SENP8 block-2 76 | SENP8 conf 86 | SENP6 confirm 85 | SENP7 confirm 96 | Casp3 select 72 | SENP luc ctr 82
CCN(CC(=O)Nc1c(F)cccc1F)C(=O)CNC(=O)c1ccc(C)s1	none
Cc1cc(C)nc(NNS(=O)(=O)c2ccc(Cl)cc2)n1	none (no result: Platelet DG rel)
COc1ccc2nc(-c3ccco3)c(-c3ccco3)nc2c1	none
COc1ccc(C(=O)/C=C/Nc2ccc([N+](=O)[O-])cc2C)c(OC)c1	none
CCOc1cc(C(=O)OC(C)C(=O)Nc2ccc(NC(C)=O)cc2)ccc1OCC(=O)N1CCCCC1 (centres undefined)	none
O=C1NC2NC(=O)N(C(Cc3ccccc3)C(=O)O)C2N1 (centres undefined)	SENP6 inh 60 | SENP8 conf inactive | SENP6 confirm inactive | SENP7 confirm inactive | Casp3 select inactive | SENP luc ctr inactive
Cc1ccc2c(c1)N(CC(=O)NCCCN1CCN(C)CC1)C(=O)CO2	none
COC(=O)c1[nH]c2ccc(C)cc2c1NC(=O)Oc1ccccc1	SENP6 inh 82, SENP8 block-2 51 | SENP8 conf inactive | SENP6 confirm inactive | SENP7 confirm inactive | Casp3 select inactive | SENP luc ctr inactive
Cc1ccc(Nc2nnc(SCC(=O)NCCN3C(=O)CSC3=O)s2)cc1C	SENP7 inh 53.0 | SENP8 conf 51.2 | SENP6 confirm inactive | SENP7 confirm 77.8 | Casp3 select 63.5 | SENP luc ctr 55.2
CCOC(=O)N=S(N)(=O)c1ccc(Cl)cc1 (centres undefined)	SENP8 block-2 51 | SENP8 conf inactive | SENP6 confirm inactive | SENP7 confirm inactive | Casp3 select inactive | SENP luc ctr inactive
CCCCc1ccc(-c2nc(-c3ccncc3)no2)cc1	SENP7 inh 90, SENP8 block-2 83 | SENP8 conf inactive | SENP6 confirm inactive | SENP7 confirm inactive | Casp3 select inactive | SENP luc ctr inactive
COc1ccc(Cl)cc1NC(=O)Nc1ccccc1SC	none

Assay outcomes: PubChem BioAssay, several laboratories
